PMC4552634, “A New Set of Chemical Starting Points with Plasmodium falciparum Transmission-Blocking Potential for Antimalarial Drug Discovery” (PLoS ONE, 2015)
Screen size: about 13,000 compounds; about 3,200 (25%) showed an effect of 50% or more. This is one part of the list.

system: P. falciparum stage V gametocytes; set-up: BacTiter-Glo ATP luminescence viability of purified stage V gametocytes in 384-well plates, per cent inhibition versus DMSO; conditions: 48 h, 5 µM; inhibitor

Row | SMILES | % Inhibition [%]
1 | COc1ccccc1-n1c(SCC(=O)c2ccc3c(c2)CC(=O)N3C)nnc1-c1cccs1 [TCMDC-124819] | 56.33
2 | CC(=O)c1cccc(NC(=O)c2ccc(Cl)c(S(=O)(=O)N3CCc4ccccc43)c2)c1 [TCMDC-124431] | 4.693
3 | COCCCNC(=O)[C@H]1CNCCN1C(=O)c1ccccc1 [TCMDC-141239] | -7.699
4 | O=C(CCN(Cc1ccco1)c1nc(-c2ccc(F)cc2)nc2ccccc12)NC1CC1 [TCMDC-124785] | -4.08
5 | FC(F)(F)c1cccc2c(NN=Cc3ccccc3)ccnc12 [TCMDC-142025] | 48.45
6 | FC(F)(F)c1ccc2[nH]c(-c3ccc(-c4cccc(CNCCN5CCNCC5)c4)cc3)nc2c1 [TCMDC-132864] | 103.8
7 | COc1ccc(C=NNc2nc3ccccc3[nH]2)cc1O [TCMDC-124104] | -79.21
8 | CN(C)c1cc(NC(=O)Nc2ccc(SC(F)(F)F)cc2)c2ccccc2n1 [TCMDC-123994] | 86
9 | Cc1cccc2[nH]c(-c3cccc(-c4cccc(CNC(C)C)c4)c3)nc12 [TCMDC-132738] | -9.933
10 | CCCNCCc1ccc(NS(=O)(=O)c2cccc(-c3ccc(Cl)cc3)c2)cc1 [TCMDC-141448] | 32.49
11 | O=c1c2ccc(Sc3ccccn3)cc2n(-c2ccccc2)c2cc(Sc3ccccn3)ccc12 [TCMDC-137528] | 7.065
12 | Cc1ccc(-c2cc(C(=O)Nc3ccc(S(=O)(=O)N4CCCCC4C)cc3)[nH]n2)c(O)c1 (stereo not drawn) [TCMDC-124908] | -44.76
13 | CCOCCCn1c(=N)c(C(=O)NCc2ccc(F)cc2)cc2c(=O)n3cccc(C)c3nc21 [TCMDC-125407] | 36.21
14 | COc1cc(F)c2nccc([C@@H](O)CN3CCC(NCc4ccc5c(n4)NC(=O)CS5)CC3)c2c1 [TCMDC-141566] | 6.174
15 | CCN(CC)CCN(Cc1ccc(-c2ccc(Br)cc2)cc1)C(=O)Cn1c(CCc2cccc(F)c2F)nc(=O)c2ccccc21 [TCMDC-141305] | 51.66
16 | Cc1ccc(CNC(=O)[C@H](Cc2ccccc2)Nc2cc(C)nc(NCCc3ccc(F)cc3)n2)cc1 [TCMDC-134788] | 66.59
17 | CCN(CCCN1CCCCC1)c1cc(C)nc(Nc2cccc(OC(F)(F)F)c2)n1 [TCMDC-132429] | -20.04
18 | COc1c(C2CCN(CCCCNC(=O)C=Cc3cc4cc(Cl)ccc4o3)CC2)ccc2c1CCCC2 [TCMDC-135062] | -50.69
19 | O=C(Nc1cccc(OC2CCN(Cc3ccc(F)cc3)CC2)c1)c1ccc(C(F)(F)F)cc1 [TCMDC-133734] | -18.45
20 | COc1ccc(NC(=O)[C@H](CC(C)C)Nc2cc(C)nc(NCCc3ccc(F)cc3)n2)cc1 [TCMDC-134793] | 11.38
21 | CN1CCN(c2ccc(-c3nc4c(C(N)=O)c(OCc5cc(Cl)cc(Cl)c5)ccc4[nH]3)cc2)CC1 [TCMDC-133563] | 101.6

Row | SMILES | % Inhibition [%]
22 | Cc1cc(C(F)(F)F)cc(-n2ncc(-c3ccc(C(=O)NCc4ccccc4N)cc3)c2N)n1 [TCMDC-136658] | -13.23
23 | CCCC(C)c1cnc2nc(N)nc(N)c2c1C (stereo not drawn) [TCMDC-137924] | 4.639
24 | Cn1nccc1C(=O)NCCNCc1cccc(-c2ccc(-c3nc4cc(C(F)(F)F)ccc4[nH]3)cc2)c1.O=C(O)C(F)(F)F [TCMDC-133014] | -13.72
25 | Cc1c(C)c2c(c(C)c1O)CC[C@](C)(C(=O)N1CCC(CN3CCC(c4c[nH]c5ccccc45)CC3)CC1)O2 [TCMDC-139892] | -67.77
26 | COc1cc(NCC(C)CNCc2cn(Cc3ccccc3)c3ccccc23)nc2ccccc12 (stereo not drawn) [TCMDC-140496] | 91.67
27 | O=C(N[C@@H](CC1CCCCC1)C(=O)NCc1cccc2ccccc12)c1ccc(O)c(-c2ccc(Cl)c(Cl)c2)c1 [TCMDC-140879] | 41.81
28 | CC(C)Oc1ccc(N2CCN(CCCCNC(=O)c3ccc(NC(=O)c4ccc(Cl)cc4)cc3)CC2)c(OC(C)C)c1 [TCMDC-138245] | -2.12
29 | CC1(C)N=C(N)NC(Nc2ccc(F)c(F)c2)=N1 [TCMDC-123533] | -23.61
30 | Cc1cc2c(cc1C(F)(F)F)N(C(=O)Nc1ccc(C(=O)NCCN3CCCC3)cc1)CC2 [TCMDC-139870] | 3.174
31 | O=C(NCC1CCN(CC2CCCCC2)C1)c1cc(-c2cccc(Cl)c2)cs1 (stereo not drawn) [TCMDC-134423] | 42.83
32 | CC(C)CNCc1ccc(-c2ccccc2CNC2CCN(Cc3ccccc3)CC2)cc1 [TCMDC-140470] | 78.66
33 | COc1ccc(Cl)cc1N1CCN(CCCNC(=O)c2ccc(-c3nc4cc5ccccc5cc4[nH]3)c(F)c2)CC1 [TCMDC-140099] | 14.17
34 | CCCN=CNc1cc(-c2csc(N=C(N)N)n2)cc([N+](=O)[O-])c1 [TCMDC-137246] | -47.16
35 | CCC(C)CN1CCC(N(C)c2cc(NC(=O)c3cccc(C)c3)ccn2)CC1 (stereo not drawn) [TCMDC-134950] | -9.268
36 | COc1ccccc1/C=C/C(=O)NCCC1CCN(CCCCCNC(=O)/C=C/c2ccc(Cl)c(Cl)c2)CC1 [TCMDC-139999] | 48.92
37 | O=C1OC2(CN1CC1CCN(Cc3ccc(-n4ccnc4)cc3)C1)c1ccccc1-c1ccccc12 (stereo not drawn) [TCMDC-136314] | 22.25
38 | CC1(C)NC(N)=NC(=N)N1OCCCO [TCMDC-131559] | -1.825
39 | CCOC(=O)c1ccc(NCc2ccccn2)cc1 [TCMDC-123821] | -4.555
40 | COc1ccc2nccc(N3CCC(NCCNCc4ccc5c(n4)NC(=O)CS5)C3)c2n1 (stereo not drawn) [TCMDC-134649] | 67.81
41 | NCc1ccc(CNCc2ccc(-c3ccc(-c4nc5cc(C(F)(F)F)ccc5[nH]4)s3)cc2)cc1.O=C(O)C(F)(F)F [TCMDC-132814] | 75.71
42 | CC(C)c1ccc(NC(=O)c2ccc(CN3CCCN(Cc4cccc(Cl)c4)CC3)cc2)cc1 [TCMDC-136418] | 3.705
